Source: PubChem BioAssay
This is a sample that favours compounds with a hit; in the whole collection about 0.92% have one here.
AGP1 TOR yeast – modulators of TOR pathway AGP1-GFP in S. cerevisiae. S. cerevisiae AGP1-GFP multiplex flow cytometry, 3 h; GFP as percent of DMSO wells. GFP response vs DMSO, % at 10 µM. hit rate 0.02% among 320,000. AID 2066;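 active means GFP response relative to DMSO above a set limit, near screen average plus 3 SD, cut at about 150% in these data; inconclusive means fewer than 70 cells counted for the yeast strain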;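 further: median GFP channel fluorescence of the gated AGP1 strain per well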
MEP2-GFP yeast – yeast TOR pathway MEP2-GFP modulation; S. cerevisiae MEP2-GFP strain, flow cytometry GFP, 3 h; 100% = DMSO control level; GFP response vs DMSO, % at 10 µM; hit rate 0.51% among 330,000; AID 2016;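 active means GFP response versus DMSO above a set limit, roughly screen mean plus 3 SD, cut at about 180% in these data; inconclusive means fewer than 70 cells counted for a yeast strain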;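 further: median GFP fluorescence of the barcode-gated MEP2-GFP cells per well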
RPL19A-GFP yeast – modulators of TOR pathway RPL19A-GFP in S. cerevisiae; S. cerevisiae RPL19A-GFP strain, flow cytometry, 3 h; stronger effect = lower value; percent response vs DMSO, % at 10 µM; hit rate 0.3% among 330,000;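 active means percent response vs DMSO below 50%; inconclusive means fewer than 70 events counted for the yeast strain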;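 further: median channel GFP fluorescence of the barcoded RPL19A-GFP strain; lower means less RPL19A-GFP as with rapamycin TOR inhibition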
CIT2-GFP yeast – alters CIT2-GFP fluorescence in TOR pathway yeast screen; S. cerevisiae CIT2-GFP strain, flow cytometry, 3 h; 100 means same as DMSO wells; GFP response vs DMSO, % at 10 µM; hit rate 0.065% among 320,000;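 active means GFP response relative to DMSO above a set limit, near the screen mean plus 3 SD, cut at about 150% in these data; inconclusive means Fewer than 70 cells measured for a yeast strain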;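 further: ratio of well median GFP fluorescence to mean of DMSO wells on the plate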
LAP4 TOR yeast – yeast TOR pathway LAP4-GFP modulation; S. cerevisiae LAP4-GFP multiplex, flow cytometry GFP, 3 h; median GFP as percent of DMSO wells; GFP response vs DMSO, % at 10 µM; hit rate 0.34% among 320,000;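 active means GFP response vs DMSO above a set limit, about the screen mean plus 3 SD, cut at about 150% in these data; inconclusive means under 70 cell events counted for the yeast strain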
LAP4 cherry2 – yeast LAP4-GFP modulation, second cherry pick | shares compounds with LAP4 TOR yeast | S. cerevisiae LAP4-GFP strain, flow cytometry GFP, 3 h | GFP response vs DMSO, % at 10 µM | hit rate 20% among 590;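 active means GFP signal as percent of the solvent control above about 150%, meaning raised reporter expression, limit read from the data; inconclusive means fewer than 70 cells counted in the well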
MEP2 cherry2 – reconfirmed MEP2-GFP TOR pathway modulator in yeast; AID 2622; S. cerevisiae MEP2-GFP strain, flow cytometry GFP, 3 h; shares compounds with LAP4 TOR yeast; hit rate 10% among 590; GFP response vs DMSO, % at 10 µM;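 active means GFP signal above 150% of the solvent control wells, that is a rise of more than half; inconclusive means fewer than 70 yeast cells counted in the well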;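 further: median channel GFP fluorescence of all gated yeast cells per well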
RPL19A-GFP pick2 – reconfirmed modulator of RPL19A-GFP TOR reporter in yeast; GFP response vs DMSO, % at 10 µM; shares compounds with LAP4 TOR yeast; AID 2623; S. cerevisiae RPL19A-GFP strain, flow cytometry GFP, 3 h; stronger effect = lower value; 100% means same as DMSO wells; hit rate 3% among 590;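 active means under 65% GFP response relative to DMSO; inconclusive means yeast strain with under 70 measured events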;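 further: median GFP channel fluorescence per well over the all cells gate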
CIT2-GFP pick2 – second confirmation of modulators of TOR reporter CIT2-GFP in yeast; shares compounds with LAP4 TOR yeast; S. cerevisiae CIT2-GFP strain, flow cytometry GFP, 3 h; DMSO control wells read 100%; GFP response vs DMSO, % at 10 µM; hit rate 8% among 590; AID 2624;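 active means GFP response vs DMSO above about 150%, limit read from the data; inconclusive means fewer than 70 events counted for a yeast strain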;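 further: median green fluorescence per well over all gated yeast cells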
AGP1 GFP CP2 – reconfirmed modulator of AGP1-GFP TOR reporter in yeast. percent response vs DMSO, % at 10 µM. shares compounds with LAP4 TOR yeast. S. cerevisiae AGP1-GFP strain, flow cytometry GFP, 3 h. AID 2643. 590 tested, under 10 active;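 active means over 150 percent of DMSO response; inconclusive means yeast strain measured with under 70 events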;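 further: median GFP channel fluorescence over all cells without mother daughter split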
Yeast autofluor – yeast s288c autofluorescence artifact, counter-screen. shares compounds with LAP4 TOR yeast. S. cerevisiae s288c, 520 nm autofluorescence, flow cytometry, 3 h; stronger effect = higher value; zero means same as solvent-only cells. fluorescence change (kMESF span) at 33 µM. 610 tested, under 10 active;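 active means fluorescence span over the dose series, or activity score, above about 33, limit read from the data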
s288c autofl DR – yeast s288c autofluorescence artifact in dose response. shares compounds with LAP4 TOR yeast. S. cerevisiae s288c parental, compound autofluorescence, flow cytometry, 3 h. fluorescence change (span) at 33 µM. 110 tested, under 10 active. AID 488829;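 active means fluorescence change span, or the activity score built from it, above 25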
TORC1 bypass gr – wildtype yeast growth loss with TORC1 bypass cells unaffected; shares compounds with LAP4 TOR yeast; S. cerevisiae BY4741 spot growth rating, 48-72 h; stronger effect = lower value; 120 tested, under 10 active; AID 504456; growth rating (0-3) at 30 µM;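 active means growth rating at most 1 for wild type yeast while the TORC1 bypass strain still grows fully, rated 3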
Hits are given with their value; - = inactive; ? = inconclusive; . = no result shown.

SMILES	AGP1 TOR yeast	MEP2-GFP yeast	RPL19A-GFP yeast	CIT2-GFP yeast	LAP4 TOR yeast	Yeast autofluor	others
CCN(C(=O)CN1CCN(c2cccc(Cl)c2)CC1)c1c(N)n(Cc2ccccc2)c(=O)[nH]c1=O	-	-	-	-	-	.	LAP4 cherry2=-;MEP2 cherry2=-;RPL19A-GFP pick2=-;CIT2-GFP pick2=-;AGP1 GFP CP2=-
COc1ccccc1C(=O)NN=C1CCN(Cc2ccccc2)CC1	-	-	-	-	-	.
O=C(NC1CCCC1)C(c1ccccc1F)N(C(=O)c1csnn1)C1CC1 (stereo unspecified)	-	-	-	-	-	.
CC1=NNC(=O)/C1=C\c1cn(-c2ccccc2)nc1-c1ccccc1	-	-	-	.	197.6	-
Cc1ccccc1C(=O)NNC(=S)NC(=O)c1ccc(Cl)cc1Cl	-	-	-	-	182.0	-
O=C(c1cc(O)c(O)c([N+](=O)[O-])c1)c1ccccc1F	-	-	-	-	151	.	LAP4 cherry2=-;MEP2 cherry2=-;RPL19A-GFP pick2=-;CIT2-GFP pick2=-;AGP1 GFP CP2=-
Cc1ccc(C(=O)Nc2cccc(NC(=O)CN3CCCCC3)c2)cc1	-	-	-	-	-	.
O=C1C=CC(=O)N1Cc1ccccc1	-	-	-	-	159.2	.	LAP4 cherry2=-;MEP2 cherry2=-;RPL19A-GFP pick2=-;CIT2-GFP pick2=-;AGP1 GFP CP2=-
O=C(NCCNS(=O)(=O)c1ccccc1)N1CCOCC1	-	-	-	-	-	.
Cc1c(CN2CCC(Oc3ccc(C(=O)N4CCCCC4)cc3)CC2)cnn1C	-	-	-	-	-	.
Cc1cc(Nc2cc(-c3ccccc3)nc(NCc3ccccc3)n2)n[nH]1	.	.	.	.	.	.	TORC1 bypass gr=-
CCOC(=O)c1ccc(Nc2ncnc3c2cnn3C)cc1	-	-	-	-	-	.
Cc1cccc(N2C(=O)C(Cl)=C(Nc3c(C)n(C)n(-c4ccccc4)c3=O)C2=O)c1C	-	-	-	-	-	-
C=C1C(C(=O)Nc2ccccc2)C1C(=O)Nc1ccccc1 (stereo unspecified)	-	-	-	-	-	.
CN(Cc1ccccc1)C(=O)c1ccc(NC(=O)Cc2cccc(NC(=O)C3CCN(C(=O)C4CCCC4)CC3)c2)cc1	-	-	-	-	-	.
COc1ccc(C(=O)O/N=C2\C(=O)N(C)c3ccccc32)cc1	-	-	-	-	-	.
Oc1c(Br)cc(Br)cc1C=Nc1ccc2c(c1)OCCO2	-	-	-	-	-	.
O=C(O)CC1(CC(=O)Nc2ccccc2Br)CCCC1	-	-	-	-	-	.
COc1cc(N2C(=O)C=CC2=O)c(OC)cc1Cl	-	-	-	-	260	-
Cc1c(C(=O)Nc2nc(-c3ccccn3)cs2)oc2ccccc12	-	-	-	-	219.9	-	LAP4 cherry2=187.4;MEP2 cherry2=-;RPL19A-GFP pick2=-;CIT2-GFP pick2=-;AGP1 GFP CP2=-;s288c autofl DR=-;TORC1 bypass gr=-
C#CCOCCOCCOCCNc1nc(N2CCN(C(=O)CCCCCCCCCCNC(=O)[C@H](CCCCN)n3cc(CCCC(=O)O)nn3)CC2)nc(N2CCN(C(=O)CCCCCCCCCCNC(=O)[C@H](CCCCN)n3cc(CCCC(=O)O)nn3)CC2)n1	-	-	-	-	-	.
O=C(c1ccc(C(=O)N2CCCc3ccccc32)s1)N1CCCc2ccccc21	-	-	-	-	171	-	LAP4 cherry2=-;MEP2 cherry2=164;RPL19A-GFP pick2=-;CIT2-GFP pick2=-;AGP1 GFP CP2=-;s288c autofl DR=-;TORC1 bypass gr=-
Cc1cc2ccccn2c1C(=O)c1ccc([N+](=O)[O-])o1	-	-	-	-	218.3	-
Cc1ccc(-c2[nH]ncc2C(=O)c2ccccc2C)c(O)c1	-	-	-	-	.	.
N#Cc1cc([N+](=O)[O-])c(-n2nnc3ccccc32)c([N+](=O)[O-])c1	-	-	-	-	206.1	-
SMILES	AGP1 TOR yeast	MEP2-GFP yeast	RPL19A-GFP yeast	CIT2-GFP yeast	LAP4 TOR yeast	Yeast autofluor	others
O=C(CN(C1CCCCC1)S(=O)(=O)c1ccccc1)N1CCCC1	-	-	-	-	-	.
CC(=O)c1ccc(N2CCN(C(=O)C3CCN(S(=O)(=O)c4cccs4)CC3)CC2)cc1	-	-	-	-	-	.
CCCCN(CCCNC(=O)C1CCN(C(=O)c2cc3sccc3n2C)CC1)Cc1ccccc1	-	-	-	-	-	.
CCN(CC)c1ccc2cc(-c3nc4ccccc4[nH]3)c(=O)oc2c1	-	200.2	-	-	171.0	-
Cc1ccc2nc(Cl)c3nnnn3c2c1	-	-	-	-	297.9	-	s288c autofl DR=-;TORC1 bypass gr=-
CCN(CC)c1ccc2cc(-c3nc(-c4ccc(OC)cc4)cs3)c(=O)oc2c1	-	221.2	-	203.6	159.7	-
Cc1ccc(NC(=S)N(CCN2CCCCC2)Cc2ccco2)cc1Cl	-	-	-	-	-	.
Cn1cc(CNCc2ccccc2OCC(O)CN2CCc3ccccc3C2)cn1 (stereo unspecified)	-	-	-	-	-	.
O=c1c(-c2ccc(Cl)cc2)[n+]([O-])c2ccccc2n1O	-	-	-	-	165.2	-
COc1ccc(C(=O)c2ccccc2)c(OCC(=O)NC2CC2)c1	-	-	-	-	-	.	LAP4 cherry2=-;MEP2 cherry2=-;RPL19A-GFP pick2=-;CIT2-GFP pick2=-;AGP1 GFP CP2=-
O=C1C2CC=CCC2C(=O)N1Cc1ccccc1 (stereo unspecified)	-	-	-	-	-	.
Oc1c(C(Nc2nc3ccccc3s2)c2ccco2)ccc2cccnc12 (stereo unspecified)	-	-	-	-	202.9	-
Cc1cc(C)c(S(=O)(=O)N2CCC(C(=O)NCc3ccc(Cl)cc3Cl)CC2)c(C)c1	-	-	-	-	151.3	-	LAP4 cherry2=151.9;MEP2 cherry2=-;RPL19A-GFP pick2=-;CIT2-GFP pick2=-;AGP1 GFP CP2=-
O=C1ON=C(c2ccccc2)/C1=C\c1ccco1	-	-	-	-	218.8	-	s288c autofl DR=-;TORC1 bypass gr=-
Cc1ccc(C(=O)CC2SC(N)=NC2=O)cc1 (stereo unspecified)	-	-	-	-	-	.
Cc1cccc(Nc2nc(-c3cccs3)cs2)n1	-	-	-	-	-	.
